Results as given in PubChem BioAssay (NCATS).
Inconclusive results are not listed. The source made the active and inactive calls. Calls follow the shape of the dose curve; as a rule, active = well fitted curve in the direction sought with a large enough effect; inconclusive = small, poorly fitted or top-dose-only effect, or another doubt; inactive = no such curve, though single readings can be large; an effect the other way counts as inactive or inconclusive.

Columns and labels:
[1] = MultiTox-Fluor Cytotoxicity Assay - LYMP1-002 - Live Cells (AID 955);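 also: cells exposed to compound for 16 hours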
How it was run: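 Read-out is live-cell protease activity (cell-permeant GF-AFC substrate, fluorescence Ex/Em=405/510), where a decrease indicates acute toxicity. Human lymphoblastoid cells were treated 16 hours at 37 C in a concentration series, and AC50 values came from standard Hill modelling.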

[2] = MultiTox-Fluor Cytotoxicity Assay - LYMP1-003 - Dead Cells (AID 961);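 also: cells exposed to compound for 16 h at 37 °C; nearly all actives have a fitted effect of over 70% in size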
How it was run: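 Acute toxicity is scored as increased dead-cell protease activity in human lymphoblastoid LYMP1-003 cells after 16 h compound exposure in complete culture medium. Activity is normalized to DMSO basal and 15 uM tetraoctylammonium bromide as full response.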

[3] = MultiTox-Fluor Cytotoxicity Assay - LYMP1-003 - Live Cells (AID 962);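 also: cells exposed to compound for 16 hours at 37 °C; cytotoxic hits lower the live-cell protease signal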
How it was run: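 qHTS, 1536-well; 2500 cells/well LYMP1-003; 5 hr 37 C settle; cpd 16 hr 37 C; MultiTox-Fluor reagent 60 min RT; live-cell protease fluor. 405/510; Hill-fit AC50; tetraoctylammonium bromide pos. ctrl.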

[4] = Cell Viability - LYMP1-003 - Assay at 24 hr (AID 963)
How it was run: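 Cells seeded at 2500/well, 5 hr at 37 C; compounds added; 24 hr at 37 C; CellTiter-Glo added, 30 min room temperature; luminescence read. Decrease in ATP taken as cytotoxicity, AC50 from Hill modelling.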

[5] = Cell Viability - LYMP1-003 - Assay at 40 hr (AID 964); also: series mostly up to about 92 µM; nearly all actives have a fitted effect of over 60% in size
How it was run: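 Cells were seeded at 2500 per well and incubated 5 hr at 37 C. Compounds were added across a concentration series and left 40 hr at 37 C. CellTiter-Glo was added for 30 min at room temperature before luminescence reading.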

[6] = Cell Viability - LYMP2-005 (AID 967); also: series mostly up to about 92 µM
How it was run: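 Steps: seed 2500 LYMP2-005 cells/well, incubate 5 h at 37 C, add compound, incubate 24 h at 37 C, add CellTiter-Glo, wait 30 min at RT, read luminescence. Concentration-response data fitted to Hill equation for AC50.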

[7] = Cell Viability - LYMP2-009 (AID 968); also: series mostly up to about 92 µM; nearly all actives have a fitted effect of over 55% in size
[8] = Cell Viability - LYMP2-011 (AID 969); also: nearly all actives have a fitted effect of over 60% in size
How it was run: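 2500 cells/well, 5 hr 37 C; compound added, 24 hr 37 C; CellTiter-Glo 30 min RT; luminescence. qHTS concentration-response, Hill-equation AC50. Tetraoctylammonium bromide positive control.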

[9] = Cell Viability - LYMP2-013 (AID 970); also: series mostly up to about 92 µM; nearly all actives have a fitted effect of over 55% in size
How it was run: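 qHTS; 2500 lymphoblastoid cells/well; 5 hr 37 C settle; cpd 24 hr 37 C; CellTiter-Glo, 30 min RT; luminescence. AC50 = Hill fit.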

[10] = Cell Viability - LYMP2-015 (AID 971); also: nearly all actives have a fitted effect of over 55% in size
How it was run: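 Luminescent ATP read-out (CellTiter-Glo) served as the viability measure after lymphoblastoid cells were exposed to compounds for 24 hours at 37 C. Concentration-response data were fitted with the Hill equation to give AC50.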

[11] = Cell Viability - LYMP2-017 (AID 972); also: series mostly up to about 92 µM; nearly all actives have a fitted effect of over 55% in size
How it was run: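 2500 cells/well, 5 h 37 C; cpd 24 h 37 C in complete medium; CellTiter-Glo, 30 min RT; luminescence (ATP). AC50 via Hill fit, qHTS.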

[12] = Cell Viability - LYMP2-019 (AID 973); also: nearly all actives have a fitted effect of over 55% in size
How it was run: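 Luminescent ATP read-out (CellTiter-Glo, 30 min room temperature) served as the viability measure after 24 hr treatment of lymphoblastoid cells at 37 C. Concentration-response data were fitted to the Hill equation for AC50.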

[13] = Cell Viability - LYMP2-021 (AID 974)
How it was run: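 Plate 2500 lymphoblastoid cells per well and incubate 5 hr at 37 C. Add compounds over a concentration range and incubate 24 hr at 37 C. Add CellTiter-Glo, wait 30 min at room temperature, read luminescence.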

[14] = Cell Viability - LYMP2-025 (AID 976); also: series mostly up to about 92 µM
How it was run: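 Seed 2500 LYMP2-025 cells/well; 5 hr at 37 C; add compound; 24 hr at 37 C; add CellTiter-Glo; 30 min RT; read luminescence. AC50 from Hill-modelled concentration-response.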

[15] = Cell Viability - LYMP2-002 (AID 977);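 also: series mostly up to about 92 µM; compound exposure lasted 24 h at 37 °C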
How it was run: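 Human lymphoblastoid LYMP2-002 cells, 2500 per well, exposed to compounds for 24 h at 37 C in complete medium; viability read as intracellular ATP by CellTiter-Glo luminescence, AC50 from Hill fits.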

[16] = Cell Viability - LYMP2-007 (AID 979);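 also: cells exposed to compound for 24 h before reading; nearly all actives have a fitted effect of over 60% in size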
How it was run: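 Luminescent ATP signal (CellTiter-Glo) serves as the viability read-out after 24 hr compound treatment of lymphoblastoid cells in complete medium at 37 C. Concentration-response data were fitted to the Hill equation to give AC50 values.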

[17] = Cell Viability - LYMP2-008 (AID 980); also: nearly all actives have a fitted effect of over 60% in size
How it was run: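 qHTS, human lymphoblastoid line, 2500 cells/well; 5 hr preincubation, 24 hr compound, 37 C. CellTiter-Glo ATP luminescence. AC50 via Hill equation. Tetraoctylammonium bromide positive control.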

[18] = Cell Viability - LYMP2-010 (AID 981); also: nearly all actives have a fitted effect of over 55% in size
How it was run: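 Luminescent ATP signal (CellTiter-Glo) served as the viability read-out. Cells of the human lymphoblastoid line were treated with compound over a concentration range for 24 hours at 37 C, and AC50 values came from Hill-equation modeling.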

[19] = Cell Viability - LYMP2-014 (AID 983); also: series mostly up to about 92 µM; nearly all actives have a fitted effect of over 50% in size
How it was run: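 Luminescent ATP signal (CellTiter-Glo, 30 min at room temperature) serves as the viability read-out after 24 hr compound exposure at 37 C. Cells were seeded at 2500 per well and settled 5 hr beforehand.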

[20] = Cell Viability - LYMP2-016 (AID 984); also: nearly all actives have a fitted effect of over 55% in size
How it was run: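 qHTS, 1536-well: 2500 LYMP2-016 cells/well, 5 hr 37 C, compound added, 24 hr 37 C, CellTiter-Glo 30 min RT, luminescence. Tetraoctylammonium bromide positive control. AC50 via Hill fit.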

Measured: Potency

O=C(O)c1ccccc1
inactive: [1] | [2] | [3] | [4] | [5] | [6] | [7] | [8] | [9] | [10] | [11] | [12] | [13] | [14] | [15] | [16] | [17] | [18] | [19] | [20]

CCCCCCCCCCCCCC(=O)O
inactive: [1] | [2] | [3] | [4] | [5] | [6] | [7] | [8] | [9] | [10] | [11] | [12] | [13] | [14] | [15] | [16] | [17] | [18] | [19] | [20]

COc1cc(/C=C/c2ccccc2)oc(=O)c1
inactive: [1] | [2] | [3] | [4] | [5] | [6] | [7] | [8] | [9] | [10] | [11] | [12] | [13] | [14] | [15] | [16] | [17] | [18] | [19] | [20]

C=C(C)C1CC=C(C)C(O)C1 (stereo not given)
inactive: [1] | [2] | [3] | [4] | [5] | [6] | [7] | [8] | [9] | [10] | [11] | [12] | [13] | [14] | [15] | [16] | [17] | [18] | [19] | [20]

C=CC(=C)CCC=C(C)C
inactive: [1] | [2] | [3] | [4] | [5] | [6] | [7] | [8] | [9] | [10] | [11] | [12] | [13] | [14] | [15] | [16] | [17] | [18] | [19] | [20]

CC1=C2[C@H](/C=C(\C)C(=O)O)CC[C@@H](C)[C@H]2CC1
inactive: [1] | [2] | [3] | [4] | [5] | [6] | [7] | [8] | [9] | [10] | [11] | [12] | [13] | [14] | [15] | [16] | [17] | [18] | [19] | [20]

COc1ccc(/C=C/c2cc(OC)cc(=O)o2)cc1
inactive: [1] | [2] | [3] | [4] | [5] | [6] | [7] | [8] | [9] | [10] | [11] | [12] | [13] | [14] | [15] | [16] | [17] | [18] | [19] | [20]

CCCCCCCCCCCC(=O)O
inactive: [1] | [2] | [3] | [4] | [5] | [6] | [7] | [8] | [9] | [10] | [11] | [12] | [13] | [14] | [15] | [16] | [17] | [18] | [19] | [20]

C=CCc1ccc(OC)c(OC)c1
inactive: [1] | [2] | [3] | [4] | [5] | [6] | [7] | [8] | [9] | [10] | [11] | [12] | [13] | [14] | [15] | [16] | [17] | [18] | [19] | [20]
